According to the supplement of paper PMC8728848:
This excerpt belongs to a sample that is enriched for the strongest signals.

What was measured:
Experiment in all cases: glycan array binding signal (z-score within array); higher = stronger binding
Conditions in all cases: glycan notation: IUPAC condensed, linker removed
[1] = molecular target: Fuc(a1-2)Gal(b1-4)GlcNAc6S
In short: (§1)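 The binding signal is a Z-score computed within each array and averaged over linkers. Arrays of the same protein sequence at different concentrations or buffers were also averaged together. Data originate from 3228 arrays in the Consortium for Functional Glycomics database, kept only where the protein sequence was available.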

[2] = molecular target: Fuc(a1-2)Gal(b1-4)[Fuc(a1-3)]GlcNAc(b1-3)Gal(b1-4)[Fuc(a1-3)]GlcNAc(b1-3)Gal(b1-4)[Fuc(a1-3)]GlcNAc
In short: as §1

[3] = molecular target: Fuc(a1-2)Gal6S(b1-4)Glc6S
In short: as §1

[4] = molecular target: Fuc(a1-2)[Gal(a1-3)]Gal
In short: as §1

[5] = molecular target: Fuc(a1-2)[GalNAc(a1-3)]Gal(b1-4)GlcNAc
In short: as §1

[6] = molecular target: Gal3S(b1-4)GlcNAc
In short: as §1

[7] = molecular target: Gal3S4S(b1-4)GlcNAc
In short: as §1

[8] = molecular target: Gal3S6S(b1-4)GlcNAc6S
In short: as §1

[9] = molecular target: Gal6S(b1-4)Glc6S
In short: as §1

[10] = molecular target: Gal6S(b1-4)GlcNAc6S
In short: as §1

[11] = molecular target: GlcNAc(b1-2)Gal(b1-3)GalNAc
In short: as §1

[12] = molecular target: Man(a1-2)Man(a1-3)Man
In short: as §1

[13] = molecular target: Man(a1-2)Man(a1-3)[Man(a1-2)Man(a1-6)]Man(a1-6)[Man(a1-2)Man(a1-2)Man(a1-3)]Man
In short: as §1

[14] = molecular target: Neu5Ac(a2-3)Gal(b1-4)Glc
In short: as §1

[15] = molecular target: Neu5Ac(a2-6)Gal(b1-4)GlcNAc(b1-2)Man(a1-6)[Gal(b1-4)GlcNAc(b1-2)Man(a1-3)]Man(b1-4)GlcNAc(b1-4)GlcNAc
In short: as §1

[16] = molecular target: Neu5Ac(a2-6)GalNAc
In short: as §1

B1: CBM32-4 (Clostridium perfringens), P26831 (protein)
chain: MGSSHHHHHHSSGLVPRGSHMASVYEPSLVDAYVGDDGAKKAVDGDLKTRVKFLGAPSTGDTIVYDLGQEILVDNLKYVVLDTEVDHVRDGKIQLSLDGETWTDAINIGDGVENGVDDMFSTPLKNGYKHGNQSGGIVPIDSAYVEGDNLNQKARYVRILFTAPYRHRWTVINELMINNGEYIPTVNDPT
glycan array binding signal (z-score) [1]: -0.104
glycan array binding signal (z-score) [2]: -0.29
glycan array binding signal (z-score) [3]: 4.3
glycan array binding signal (z-score) [4]: -0.4
glycan array binding signal (z-score) [5]: -0.266
glycan array binding signal (z-score) [6]: -0.195
glycan array binding signal (z-score) [7]: 3.87
glycan array binding signal (z-score) [8]: 5.67
glycan array binding signal (z-score) [9]: 4.96
glycan array binding signal (z-score) [10]: 4.9
glycan array binding signal (z-score) [11]: -0.264
glycan array binding signal (z-score) [12]: -0.021
glycan array binding signal (z-score) [13]: -0.564
glycan array binding signal (z-score) [14]: -0.183
glycan array binding signal (z-score) [15]: -0.336
glycan array binding signal (z-score) [16]: -0.363
